Measured values from PubChem BioAssay (NCATS).
Several values for one entry are separate records, joined by “and”; a condition that tells them apart may be missing. Equal entries are not always repeated. Inconclusive results are not listed. Where a call stands in place of a potency, no number is given. Values without a mark were called inactive. Activity calls are given as the source filed them. Calls come from the whole dose curve; as a rule, active = well fitted inhibition curve with a large enough effect; inconclusive = small, poorly fitted or top-dose-only effect; inactive = flat fitted curve, though single readings scatter.

Test: Primary qHTS for inhibitors of nuclear receptor binding SET domain protein 2 (NSD2) in an isogenic RCH-ACV NSD2 p.E1099K mutant (9B) (AID 1645876); note: nearly all actives have a fitted effect of over 70% in size
Settings: RCH-ACV (leukaemia line) NSD2 E1099K (9B) viability, CellTiter-Glo, 72 h; series mostly up to 44.9 µM
Potency is the fitted concentration of half-maximal effect.

| SMILES | Potency | outcome | activity change, negative = viability loss |
| --- | --- | --- | --- |
| CCOc1nc2cccc(C(=O)O)c2n1Cc1ccc(-c2ccccc2-c2noc(=O)[nH]2)cc1 | inactive | – | – |
| COC(=O)c1cc(CN2CCN(C(=N)N)CC2)cc(C(=O)N2CCN(C(=O)c3ccc(C(=N)N)cc3)CC2)c1 | inactive | – | – |
| C=C1CC[C@@H]2[C@](C)(CO[C@@H]3O[C@H](CO)[C@@H](O)[C@H](O)[C@H]3O)CCC[C@@]2(C)[C@@H]1CCC1=CCOC1=O | inactive | – | – |
| O=C(/C=C/c1ccc(O)cc1)OC[C@H]1O[C@@H](OC(=O)/C=C/c2ccccc2)[C@H](O)[C@@H](O)[C@@H]1O | inactive | – | – |
| C=CC1(C)C=C2C(O)CC3C(C)(C(=O)O)CCCC3(C)C2CC1 (stereo not given) | inactive | – | – |
| CCN(c1cc(C#CCN2CCOCC2)cc(C(=O)NCc2c(C)cc(C)[nH]c2=O)c1C)C1CCC(N(C)CCOC)CC1 (stereo not given) | inactive | – | – |
| N#CCc1ccc(O)cc1O[C@@H]1O[C@H](CO)[C@@H](O)[C@H](O)[C@H]1O | inactive | – | – |
| C/C=C(\C)C(=O)OC[C@H]1O[C@H](O[C@H]2O[C@H](CO)[C@@H](OC(=O)/C(C)=C/C)[C@H](O)[C@H]2O[C@@H]2O[C@H](CO)[C@@H](O)[C@H](O)[C@H]2O)[C@H](O[C@@H]2O[C@H](CO)[C@@H](O)[C@H](O)[C@H]2O)[C@@H](O)[C@@H]1O | – | inactive [at 9.23 µM] | – |
| COC12CC3C(C(C)C1=CC(=O)O2)C(O)C(OC(C)=O)C1C(C)(C)C(OC(C)=O)CCC31C (stereo not given) | inactive | – | – |
| O=C(CCO[C@@H]1O[C@H](CO)[C@@H](O)[C@H](O)[C@H]1O)c1ccc(O)cc1 | inactive | – | – |
| COc1ccc(/C=C/C(=O)O[C@H]2[C@@H]3C=CO[C@@H](O[C@@H]4O[C@H](CO)[C@@H](O)[C@H](O)[C@H]4O)[C@@H]3[C@@]3(CO)O[C@@H]23)cc1O | inactive | – | – |
| CC(=O)c1c(O)cc2c(c1C)C(=O)CC(O)C2 (stereo not given) | inactive | – | – |
| CC1[C@@H](O)[C@@H](O)C2[C@]3(C)C(C[C@H]4OC(=O)[C@H](O)[C@]1(O)[C@@]24C)C(C)(O)C[C@H](O)[C@H]3O (stereo not given in full) | inactive | – | – |
| CC1CCC2C(C)(C)C(O)CCC2(C)C12Cc1c(O)cc3c(c1O2)C(N)=NC3 (stereo not given) | inactive | – | – |
| C=C1CCC2C(C)(CO[C@@H]3O[C@H](CO)[C@@H](O)[C@H](O)[C@H]3O)C(O)CCC2(C)C1C(=O)CC1=CCOC1=O (stereo not given in full) | inactive | – | – |
| Cc1ncc([N+](=O)[O-])n1CC(O)CN1CCOCC1 (stereo not given) | inactive | – | – |
| CC1(C)CC2C(C1)C1(C)CCC13OC3(CO)C2O (stereo not given) | inactive | – | – |
| C[C@]12CCC(=O)C=C1[C@@H](O)C[C@@H]1[C@@H]2[C@@H](O)C[C@@]2(C)[C@H]1CC[C@]2(O)C(=O)CO | inactive | – | – |
| C[C@@H]1CC[C@]2(C(=O)O)CC[C@]3(C(=O)O)C(=CCC4[C@@]5(C)CC[C@H](O[C@@H]6O[C@@H](C)[C@H](O[C@@H]7O[C@H](CO)[C@@H](O)[C@H](O)[C@H]7O)[C@@H](O)[C@H]6O)C(C)(C)C5CC[C@]43C)C2[C@H]1C (stereo not given in full) | inactive | – | – |
| CC1(C)O[C@]23C[C@H]1C[C@H](OC(=O)c1ccoc1)[C@]2(C)[C@@H](OC(=O)c1ccoc1)CCC3(C)O (stereo not given in full) | inactive | – | – |

| SMILES | Potency | outcome | activity change, negative = viability loss |
| --- | --- | --- | --- |
| CC1CCC2(C(=O)OC3OC(COC4OC(CO)C(O)C(O)C4O)C(O)C(O)C3O)CCC3(C)C(=CCC4C5(C)CCC(O)C(C)(C(=O)O)C5CCC43C)C2C1(C)O (stereo not given) | – | – | 1.95% [at 9.23 µM] |
| CC1OC(OC2C(CO)OC(OCC3OC(OC(=O)C45CCC(C)(C)CC4C4=CCC6C7(C)CCC(OC8OC(C(=O)O)C(O)C(OC9OC(CO)C(O)C(O)C9O)C8O)C(C)(C)C7CCC6(C)C4(C)CC5)C(O)C(O)C3O)C(O)C2O)C(O)C(O)C1O (stereo not given) | – | – | 0.172% [at 9.23 µM] |
| COC(=O)C1=C[C@@H](O)[C@@H](O)[C@H](O[C@@H]2O[C@H](COC(=O)/C=C/c3ccccc3)[C@@H](O)[C@H](O)[C@H]2O)C1 | inactive | – | – |
| O=C(/C=C/c1ccc(O)cc1)O[C@H]1[C@@H]2C=CO[C@@H](O[C@@H]3O[C@H](CO)[C@@H](O)[C@H](O)[C@H]3O)[C@@H]2[C@@]2(CO)O[C@@H]12 | inactive | – | – |
| O=C(O)C[C@H](O)C[C@H](O)/C=C/c1c(C2CC2)nc2ccccc2c1-c1ccc(F)cc1 | 1.83 µM (active) and 1.18 µM (active) | – | – |
| CC1(C(=O)O)CCCC2(C)C1CCC13CC(CCC21)C1(CO)OC31 (stereo not given) | inactive | – | – |
| OC[C@H]1O[C@@H](OCCc2ccc(O)cc2)[C@H](O)[C@@H](O)[C@@H]1O | inactive | – | – |
| CC(=O)OC[C@]12[C@H](OC(C)=O)C(=O)[C@@H]3[C@@H](OC(C)=O)[C@@]14O[C@@]3(C)COC(=O)c1cccnc1[C@@H](C)[C@H](C)C(=O)O[C@@H]([C@H](OC(C)=O)[C@@H]2OC(C)=O)[C@]4(C)O | inactive | – | – |
| CCCCCCc1cccc(NC(=O)[C@H](N)CCP(=O)(O)O)c1 | – | inactive [at 9.23 µM] | – |
| COc1cc(O[C@@H]2O[C@H](CO)[C@@H](O)[C@H](O)[C@H]2O)c(CCC(=O)OC[C@H]2O[C@@H](Oc3cc(OC)c(C4OC(=O)C(C)(O)C4O)cc3CCC(=O)O)[C@H](O)[C@@H](O)[C@@H]2O)cc1C1OC(=O)C(C)(O)C1O (stereo not given in full) | – | – | -2.96% [at 9.23 µM] |
| CC(C(=O)O)C1CCC2(C)C3C(=O)C=C4C(CCC(=O)C4(C)C)C3(C)CCC12C (stereo not given) | inactive | – | – |
| CCC(CCO[C@@H]1O[C@H](CO[C@H]2OC[C@](O)(CO)[C@H]2O)[C@@H](O)[C@H](O)[C@H]1O)C(C)(C)O (stereo not given in full) | inactive | – | – |
| O=C(/C=C/c1c(C(=O)O)[nH]c2cc(Cl)cc(Cl)c12)Nc1ccccc1 | inactive | – | – |
| C[C@@H](OC(=O)/C=C/c1ccc(O)cc1)C1=C[C@]2(C=C[C@@H]3C(C(=O)O)=CO[C@@H](O[C@@H]4O[C@H](CO[C@@H]5O[C@H](CO)[C@@H](O)[C@H](O)[C@H]5O)[C@@H](O)[C@H](O)[C@H]4O)[C@@H]32)OC1=O | inactive | – | – |
| COc1ccc(C(OC2OC(CO)C(O)C(O)C2O)C(C)O)cc1 (stereo not given) | inactive | – | – |
| COC(=O)C[C@@H]1C(C(=O)O)=CO[C@@H](O[C@@H]2O[C@H](CO)[C@@H](O)[C@H](O)[C@H]2O)/C1=C\COC(=O)/C=C\c1ccccc1 | inactive | – | – |
| CC(C)(O)CNc1nc(Nc2ccnc(C(F)(F)F)c2)nc(-c2cccc(C(F)(F)F)n2)n1 | 20.9 µM (active) | – | – |
| COc1cc(C2Oc3c(OC)cc(CCCO[C@@H]4O[C@H](CO)[C@@H](O)[C@H](O)[C@H]4O)cc3C2CO)ccc1O (stereo not given in full) | inactive | – | – |
| CCC[C@@H]1C[C@@H](C(=O)N[C@H](C(C)Cl)[C@H]2O[C@H](SC)[C@H](O)[C@@H](O)[C@H]2O)N(C)C1 (stereo not given in full) | inactive | – | – |
| CN1C(=O)N[C@@H](Cc2c[nH]c3c(Cl)cccc23)C1=O | inactive | – | – |
